Source: PubChem (several laboratories)
sPLA2-III inh: Blocks human group III sPLA2 activity; Q9NZ20; QFRET BODIPY PC-A2 liposome hydrolysis, fluorescence; inhibition, % at 12.2 µM; hit rate 0.56% among 370,000; AID 743126;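 active = inhibition above mean plus 3 SD of compounds lying within the high and low control bounds, cut at about 19% in these data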;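 also: 0% = median of test compound wells and 100% = no enzyme DMSO wells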
AHR act: human AHR activation | activation, % at 5 µM | P35869 | AHR-responsive luciferase reporter cells, luminescence | hit rate 2.5% among 320,000; in the data active = activation above about 47%;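 also: 0% = vehicle wells and 100% = reference agonist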
Target sequence (P35869 whole entry, looked up): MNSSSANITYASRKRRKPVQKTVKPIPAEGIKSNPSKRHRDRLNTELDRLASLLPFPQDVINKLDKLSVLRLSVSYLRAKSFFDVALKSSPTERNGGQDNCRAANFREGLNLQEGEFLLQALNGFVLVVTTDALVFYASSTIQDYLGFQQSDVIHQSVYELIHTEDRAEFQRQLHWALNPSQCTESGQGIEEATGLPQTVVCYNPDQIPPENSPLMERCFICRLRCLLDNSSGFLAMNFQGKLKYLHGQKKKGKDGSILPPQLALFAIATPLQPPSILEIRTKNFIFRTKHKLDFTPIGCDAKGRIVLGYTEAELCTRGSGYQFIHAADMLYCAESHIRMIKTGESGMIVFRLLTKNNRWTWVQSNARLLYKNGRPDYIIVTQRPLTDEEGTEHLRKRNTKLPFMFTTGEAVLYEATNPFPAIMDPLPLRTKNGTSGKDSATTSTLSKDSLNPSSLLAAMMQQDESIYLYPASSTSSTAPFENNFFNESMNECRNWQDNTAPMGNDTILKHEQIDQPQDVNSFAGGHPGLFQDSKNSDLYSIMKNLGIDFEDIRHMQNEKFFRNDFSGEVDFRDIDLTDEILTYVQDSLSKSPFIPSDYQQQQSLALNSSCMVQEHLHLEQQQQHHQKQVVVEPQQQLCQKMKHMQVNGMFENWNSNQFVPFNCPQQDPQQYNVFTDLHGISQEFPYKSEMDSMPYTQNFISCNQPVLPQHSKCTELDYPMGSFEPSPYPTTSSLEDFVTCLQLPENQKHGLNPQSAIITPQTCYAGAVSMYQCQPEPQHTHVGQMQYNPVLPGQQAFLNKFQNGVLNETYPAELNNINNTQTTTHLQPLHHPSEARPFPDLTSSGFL
HIF act: HIF pathway transcriptional activation; activation, % at 7.5 µM (by protocol); U2OS HRE-luciferase reporter, luminescence; normalized: DMSO 0%, desferrioxamine 100%; hit rate 0.32% among 300,000;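 active = mean activation of at least 10% of the iron chelator positive control signal, with at least half of replicates also reaching 10%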
PLCg1 inh: blocks human PLC-gamma1 enzyme activity. hit rate 0.84% among 370,000. purified PLC-gamma1, fluorogenic substrate, fluorescence. P19174. AID 720700. inhibition, % at 12.2 µM
PLCb3 inh: blocks human PLC-beta3 enzyme activity. Purified PLC-beta3, fluorogenic substrate, fluorescence. Q01970. AID 720704. hit rate 0.18% among 370,000. inhibition, % at 12.2 µM; in the data active = inhibition above about 11%;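 also: 0% = median of compound wells on plate and 100% = full blocker control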
Yeast superoxide: yeast age-related superoxide inhibition as caloric restriction mimetic. AID 2690. S. cerevisiae aged cells, superoxide DHE fluorescence; stronger effect = lower value. hit rate 0.18% among 330,000. superoxide response (% of plate mean), % at 10 µM;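 active = superoxide response under a set limit, about three screen SD below normal, cut at about 65% in these data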;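 also: yeast aged for seven days with compound at 30 °C before DHE staining; 100% = average MFI of all compound-treated wells on the plate with controls excluded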
PLCg1 ctr: PLC-gamma1 inhibition, counter-screen for PLC-beta3 hits; inhibition, % at 12.3 µM; purified PLC-gamma1, fluorogenic substrate, fluorescence; hit rate 3.1% among 3,300; shares compounds with PLCg1 inh
PLCbeta3 conf: confirmation of human PLC-beta3 inhibitors; AID 743261; inhibition, % at 12.3 µM; hit rate 1% among 3,300; shares compounds with PLCg1 inh; purified PLC-beta3, fluorogenic substrate fluorescence; in the data active = inhibition above about 11%
* marks the source's active call; other numbers are inactive results; · = no result shown; ! = not confirmed by another sample. Rows were chosen to be rich in hits. Some 3.9% of all compounds tested hit in one or more screens of this group. Rule as the data show it, unless noted: active = inhibition above about 9.5%; inactive = the rest.

SMILES	sPLA2-III inh	AHR act	HIF act	PLCg1 inh	PLCb3 inh	Yeast superoxide	PLCg1 ctr	PLCbeta3 conf
COc1ccc(C(=O)c2oc3ccc(OC)cc3c2NC(C)=O)cc1	1	19	0	-93	-152	104	·	·
COC(=O)C[C@@H]1CC[C@H]2[C@H](COc3ccc(NC(=O)Nc4cccc(C#N)c4)cc3C(=O)N2C)O1	-19	·	·	2	2	·	·	·
COCCN(C(=O)CSc1n[nH]c(-c2ccccc2)n1)c1c(N)n(CC(C)C)c(=O)[nH]c1=O	-2	-1	0	0	-1	110	·	·
CCCN1C(=O)c2n[nH]c(C(C)C)c2C1c1cccc(C(F)(F)F)c1 (stereo not given)	0	·	·	-6	1	·	·	·
C=CCNC(=O)CN1CCC(c2nc3cc(C)c(C)cc3[nH]2)CC1	16	8	-1	12*	-5	101	-10	-3
CN(c1cc2c(c3c1ccn3C)C1CCC2O1)C1CCCCC1 (stereo not given)	6	·	·	-10	-13	·	·	·
CC(=O)c1ccc(NS(=O)(=O)c2c(C)cc(C)cc2C)cc1	-20	1	2	-4	-1	116	·	·
CN(Cc1cn(-c2ccccc2)nc1-c1cc2ccccc2o1)C(=O)CCC(=O)O	-19	10	1	10*	0	97	-6	-3
O=C(CC(=O)N/N=C/c1ccc(O)cc1)N/N=C/c1ccc(O)cc1	-6	0	0	12*	-1	89	-5	-2
COC(=O)[C@]1(CNC(C)=O)CC(=O)N(Cc2ccc(Cl)cc2)[C@@H]1c1ccc(OC)cc1	9	·	·	11*	1	·	-9	-4
CC1Cc2ccccc2N1S(=O)(=O)c1ccc2c(c1)n(C)c(=O)c(=O)n2C (stereo not given)	5	-3	0	9.6*	4	107	-1	2
COC(=O)c1cccc(CC2(C)C(=O)Nc3cc(-c4ccccc4Cl)ccc32)c1 (stereo not given)	3	·	·	14*	8	·	-1	0
Cc1cc(C)c(CSc2nnnn2-c2ccc(C(=O)O)cc2)c(C)c1	-18	-1	-2	12*	-2	162	-4	-5
Cc1ccc(S(=O)(=O)CCc2nnc(NC(=O)C3CCCO3)s2)cc1 (stereo not given)	4	-1	0	9.6*	9	92	0	-1
COc1ccc(NC(=O)CSc2nnnn2-c2ccc(OC)cc2)cc1	9	5	-1	11*	1	97	0	2
C=CCNC(=S)NNC(=O)c1csc(CC)c1	15	0	2	3	6	96	·	·
O=S(=O)(C/C(=C/CO)S(=O)(=O)c1ccccc1)c1ccccc1	9	-1	-2	9.7*	4	103	-3	1
CCN1CCCC1CNC(=O)CCc1nc(-c2ccc(C)cc2)no1 (stereo not given)	4	-3	·	10*	1	85	4	-3
COC(=O)N/N=C/c1cn(CCOc2ccc(OC)cc2)c2ccccc12	-12	22	0	-1	-9	84	·	·
Cc1cc(C)c(C#N)c(OCC2CCCO2)n1 (stereo not given)	6	·	·	5	11*	·	-7	-1
CCC(=O)c1ccc(OCC(O)CN2CCN(S(=O)(=O)N3CCCCC3)CC2)cc1 (stereo not given)	-3	0	-1	9.6*	1	88	-5	0
CC(C)n1c(NCc2nc3ccccc3n2C)nc2ccccc21	-4	15	0	-7	-8	104	·	·
COc1ccc(-c2cc(C(F)(F)F)nc(NCc3ccco3)n2)cc1OC	·	12	-1	·	·	99	·	·
COc1c(Cl)cc(Cl)cc1CNCc1ccccc1	-5	4	0	11*	11	83	-7	-3
Cc1cc(Br)c2[nH]cc(CCNC(=O)c3ccco3)c2c1	-24	27	0	-1	-4	88	·	·
SMILES	sPLA2-III inh	AHR act	HIF act	PLCg1 inh	PLCb3 inh	Yeast superoxide	PLCg1 ctr	PLCbeta3 conf
COc1ccc(NC(=O)N(CCc2c(C)[nH]c3ccccc23)Cc2cccs2)cc1OC	-22	·	·	4	-2	·	·	·
COc1ccc2c(c1)[nH]c1c(N3CCN(Cc4ccc5c(c4)OCO5)CC3)ncnc12	0	12	0	-6	-5	110	·	·
O=C(CSc1nnc(-c2ccccc2Br)o1)Nc1nncs1	-1	0	0	4	11*	98	1	-1
Cc1cc(C)cc(NC(=O)C2(c3cccs3)CCOCC2)c1	-1	7	-1	9.8*	3	106	-8	-12
COc1ccc(NC(=O)C2CCN(C(=O)c3cccs3)CC2)cc1	11	1	-17	9.6*	6	103	-6	-5
CC1(Cc2ccccc2Cl)C(=O)Nc2c(Cl)ccc(Cl)c21 (stereo not given)	-9	·	·	1	-5	·	·	·
Cn1c(=O)c2[nH]c(N=NN3CCCCC3)nc2n(C)c1=O	1	·	·	3	6	·	·	·
O=C(N/N=C/c1ccc(F)cc1)c1ccccc1	3	8	3	-1	2	94	·	·
Cc1ccc(/C=C/C(=O)O)cc1S(=O)(=O)Nc1ccccc1C(=O)O	0	0	0	11*	9	100	5	2
COc1cc(C(=O)NC2CC(C)CC(C)(C)C2)cc(OC)c1OC (stereo not given)	1	·	·	5	12*	·	-1	-2
Cc1nc2c(C)cccn2c(=O)c1NC(=O)c1ccc2c(c1)OCO2	-2	6	0	-8	-6	102	·	·
COc1cccc(CC(=O)N2CCN(S(=O)(=O)c3ccc(Br)cc3)CC2)c1	-6	2	0	12*	5	108	-8	-5
O=C(NCCS(=O)(=O)N1CCCC1)c1ccccc1	-31	-1	-28	0	-4	99	·	·
CCCn1nc(C(=O)NCC(C)(C)N2CCOCC2)c2ccccc2c1=O	9	-1	0	9.7*	9	97	-3	-1
CC1S/C(=N/N=C/c2cccs2)NC1=O (stereo not given)	-4	30	0	-3	-4	94	·	·
c1ccc(-c2nnc(SCC3CCCCO3)nc2-c2ccccc2)cc1 (stereo not given)	4	3	0	17*	7	97	-2	1
